Hits are enriched below; roughly 12% of the tested compounds scored in any of these assays.
JMJD2A Tudor – JMJD2A Tudor domain (human) inhibition. AID 504339. O75164. Potency, µM (top dose mostly 114 µM), actives largely listed as inhibitors. AlphaScreen JMJD2A-Tudor / H3K4me3 peptide binding. 4.4% of 390,000 active; also: nearly all actives have a fitted effect of over 50% in size
HP1b binding inh – inhibitors of HP1-beta chromodomain binding to methylated histone tails; P83916; AlphaScreen HP1-beta / biotin-H3K9me3 peptide binding; Potency, µM (top dose mostly 114 µM), usual class: inhibitors; 0.56% of 390,000 active; AID 540317; also: nearly all actives have a fitted effect of over 70% in size
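AlphaScreen: HP1-beta (50 nM) preformed 30 min with biotin-H3(1-18)K9me3 peptide (50 nM) in PBS pH 7.4, 0.01% Tween-20. Compound added for 30 min at RT, then streptavidin donor/nickel chelate acceptor beads (10 ug/mL) for 30 min.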
TDP1 block – TDP1 (human) enzyme inhibition | recombinant TDP1, AlphaScreen DNA substrate cleavage | Potency, µM (highest dose often 130 µM), actives largely listed as inhibitors | Q9NUW8 | 0.28% of 350,000 active; also: nearly all actives have a fitted effect of over 40% in size
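Signal: AlphaScreen proximity between streptavidin donor and anti-FITC acceptor beads on intact substrate. Reaction: Tdp1 1 nM, substrate 15 nM final, 5 min RT after 15 min compound preincubation.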
BAZ2B block – blocks human BAZ2B. AlphaScreen BAZ2B-H3K14Ac peptide displacement. Q9UIF8. Potency, µM (series often up to 114 µM), usual class: inhibitors. 4.4% of 360,000 active; also: nearly all actives have a fitted effect of over 60% in size
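In this displacement format the biotinylated H3(5-23) peptide acetylated at Lys14 serves as ligand at 50 nM, with BAZ2B at 50 nM in PBS pH 7.4 containing 0.01% Tween-20. Donor and acceptor beads are 10 ug/mL final.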
Sfp inh – blocks B. subtilis Sfp PPTase activity; Q9F4F7; Biochemical Sfp PPTase activity, qHTS; Potency, µM, usual class: inhibitors; 3.5% of 310,000 active; AID 1490;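 also: the enzyme is Sfp with the accession as filed and its product quenches rhodamine fluorescence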
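Buffer: 50 mM Hepes-Na pH 7.6, 10 mM MgCl2, 0.01% Nonidet P-40, 0.01% BSA. Enzyme 15 nM, pre-exposed to compound 15 min; substrates then added and fluorescence change tracked over 30 min.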
G9a block – inhibitors of human histone lysine methyltransferase G9a | AID 504332 | G9a H3K9 monomethylation, AlphaScreen, 2 h | 8.8% of 350,000 active | Potency, µM (series often up to 102 µM), actives largely listed as inhibitors | Q96KQ7; also: nearly all actives have a fitted effect of over 75% in size
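AlphaScreen read-out: biotin-H3K9 peptide (500 nM) methylation by 20 nM enzyme with 20 uM SAM, 2 h at room temperature after 15 min compound preincubation; anti-monomethyl H3K9 antibody plus donor/acceptor beads, 10 min dark.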
Large screens that a line does not name were inactive; ! = not confirmed by another sample. Calls follow the shape of the dose curve; as a rule, active = well fitted curve in the direction sought with a large enough effect; inconclusive = small, poorly fitted or top-dose-only effect, or another doubt; inactive = no such curve, though single readings can be large; an effect the other way counts as inactive or inconclusive.

CCN(CC(=O)Nc1ccc(Br)cc1)CC(=O)Nc1cc(C)on1	G9a block 79µM (no result: Sfp inh)
Cc1cc(N2CCN(C)CC2)ccc1NC(=O)c1ccc(-c2ccc(Cl)cc2)o1	JMJD2A Tudor 39.8µM, HP1b binding inh inconclusive, BAZ2B block 35.5µM, G9a block 31.6µM (no result: Sfp inh)
COc1ccc(NC(=O)c2cccc(F)c2)cc1Cl	none
CCCOc1ccc(C(=O)N(Cc2ccc(N(C)C)cc2)CC2CCCO2)cc1 (configuration not stated)	JMJD2A Tudor 40µM, HP1b binding inh inconclusive, BAZ2B block 40µM, G9a block 11µM (no result: Sfp inh)
CCCCCn1c(=N)n(CC(O)COc2ccccc2OC)c2ccccc21 (configuration not stated)	Sfp inh 25µM!
Cc1sc2nc(SCC(=O)Nc3ccc(S(N)(=O)=O)cc3)[nH]c(=O)c2c1C	none
CS(=O)(=O)c1nc([N+](=O)[O-])nn1CCCc1ccccc1	none (no result: TDP1 block, BAZ2B block, Sfp inh, G9a block)
CCC1C2CN(C(C)=O)CC=C2C(C#N)=C(N)C1(C#N)C#N (configuration not stated)	G9a block 45µM
BrC(=C\c1ccccc1)/C=N/N1CCN(c2ccccn2)CC1	BAZ2B block 79µM, G9a block 28µM
O=C(C1=C(O)C(=O)N(CC2CCCO2)C1c1ccccc1F)c1ccco1 (configuration not stated)	G9a block 39.8µM (no result: TDP1 block)
Cc1ccc2c(c1)C(=O)C(=O)N2CCCOc1ccccc1	JMJD2A Tudor 56µM, HP1b binding inh inconclusive, BAZ2B block 50µM, G9a block 35µM
CCN(CC(=O)Nc1c(F)cccc1F)C(=O)C1CC(=O)N(c2ccccc2OC)C1 (configuration not stated)	none (no result: G9a block)
CC#CCN1c2ccccc2[C@]23C[C@@H](C(=O)OC)N(S(=O)(=O)CCCC)C2=NC(C(=O)OC)=C(C(=O)OC)[C@H]13	none (no result: JMJD2A Tudor, HP1b binding inh, BAZ2B block, G9a block)
Cc1cc(C)cc(OCCSc2nc3ccc(NC(=O)c4cccs4)cc3s2)c1	none (no result: Sfp inh)
CCC1(C)CC2(CCCN(CCC(=O)c3ccccc3)C2)CCO1 (configuration not stated)	G9a block 50.1µM
O=C(CCNS(=O)(=O)c1ccc(OC(F)(F)F)cc1)Nc1cccc(S(=O)(=O)N2CCCC2)c1	none (no result: TDP1 block, BAZ2B block, Sfp inh, G9a block)
COc1ccc(CC(=O)Nc2ncc([N+](=O)[O-])s2)cc1OC	JMJD2A Tudor inconclusive, HP1b binding inh 28.2µM, Sfp inh 25.1µM, G9a block 11.2µM
CCCC(=O)Nc1c(C(=O)OCC)[nH]c2ccccc12	none
COc1ccc(C(c2nnnn2Cc2ccc(F)cc2)N2CCN(c3ccc(OC)cc3)CC2)cc1 (configuration not stated)	JMJD2A Tudor inconclusive, HP1b binding inh inconclusive, BAZ2B block inconclusive, Sfp inh inconclusive, G9a block 32µM
CCOc1ccc(N2C(=O)CC(NCCc3ccc(S(N)(=O)=O)cc3)C2=O)cc1 (configuration not stated)	G9a block 25µM
O=C(CSc1nnc(-c2cccnc2)n1Cc1ccco1)N1CCc2ccccc21	Sfp inh 20µM
CCOC(=O)c1cc(-c2ccc(C)cc2)n(CCC(=O)N2CCN(c3ccccn3)CC2)c1C	JMJD2A Tudor 35.5µM, HP1b binding inh inconclusive, BAZ2B block 44.7µM, G9a block 28.2µM
CC1=C(C(=O)N2CCN(c3ccccc3)CC2)C2(CCCCC2)OC1=O	none (no result: Sfp inh)
Cc1ccc[n+](-c2[nH]c(=O)sc2/C=N/N=C(\[O-])c2cccnc2)c1	TDP1 block 50.1µM, G9a block inconclusive
Cc1nc(C)c(C(=O)C2=C(O)C(=O)N(CCN3CCOCC3)C2c2cccs2)s1 (configuration not stated)	JMJD2A Tudor inconclusive, G9a block inconclusive
COc1ccc(C(c2c(C)[nH]n(C(N)=S)c2=O)C(C#N)C#N)cc1 (configuration not stated)	Sfp inh inconclusive, G9a block inconclusive
C/C(=C\C(=O)c1ccc(C)cc1)Nc1cccc(O)c1	JMJD2A Tudor inconclusive, BAZ2B block 50µM, G9a block 50µM
CN(C)/N=C/c1c(O)ccc2ccccc12	JMJD2A Tudor 56µM, HP1b binding inh inconclusive, BAZ2B block 45µM, G9a block 10µM
Nc1nc(NCc2ccccc2)nc(Nc2cccc(F)c2)c1[N+](=O)[O-]	none
O=C(CN1CCN(c2ccc(O)cc2)CC1)NC(=O)NCc1ccco1	HP1b binding inh inconclusive, Sfp inh 40µM, G9a block 7.9µM
Cc1ccc(/C=C(\C#N)C(=O)NC(C)C)o1	none
CC(C)Cn1c(-c2ccc(Br)cc2)c[nH]c1=S	JMJD2A Tudor 50µM, HP1b binding inh inconclusive, BAZ2B block inconclusive, G9a block 0.89µM
